Measurements from PubChem BioAssay (NCI).
This is part of a sample that, as a whole, favours compounds with a hit. Of some 83,000 tested, about 20% had one in any assay.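 Interpretation: 100, growth as untreated; towards 0, rising growth inhibition; 0, no net growth; 0 to -100, cell death. Compounds scoring below 10 were considered active.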 A number with no mark means an inactive call. Active and inactive are the calls of the source.

test system: HL-60(TB) leukemia; assay: NCI-60 one-dose screen, 48 h (100 = growth as untreated, 0 = no growth, -100 = all killed); conditions: 10 µM unless noted

Going from `Oc1ccc(CSc2nnc(-c3ccc(Oc4ccccc4)cc3)n2-c2ccccc2)c2cccnc12` to `Oc1ccc(CSc2nnc(-c3ccc(Cl)cc3)o2)c2cccnc12`, the growth rises from 10.1% to 12.6%.

First: Cc1ccc(-n2c(/C=C3\C(=O)Nc4ccccc43)ccc2CO)cc1
Second: O=C(COc1ccc(C2SCC(=O)N2c2ccc(F)cc2)cc1)c1ccccc1 (configuration not stated)
The growth of the first is lower: 25.4% for the first, 98.6% for the second.

First: CC(C)(C)OC(=O)N1CCN(S(=O)(=O)/N=C2\NC(=O)NC2=C(Cl)Cl)CC1
Second: CCOC(=O)C(=O)CC(=O)N1C(=S)NC(=O)C1CC(C)C (configuration not stated)
The growth of the first is lower: 40.3% for the first, 111% for the second.

Compared with `COc1ccc(CN2C(=O)/C(=C/c3nc(CO)cs3)SC2=S)cc1`, `COc1ccc(Cn2cc(C#N)c(N)c2C(C)=O)cc1` is higher in growth: 58.9% for the first, 103% for the second.

Compared with `COc1ccc(-c2nc(SCC(C)C)nc(N/N=C\c3cccc([N+](=O)[O-])c3)c2C#N)cc1`, `CN1c2ccccc2Sc2cc(/C=N/Nc3ccnc4cc(Cl)ccc34)ccc21` is lower in growth: 85.1% for the first, 77.1% for the second.

First: O=C(CCCCCCN1CC(=O)N2[C@@H](c3cccs3)c3[nH]c4ccccc4c3C[C@H]2C1=O)NO
Second: C#CCN(C)CCCOc1ccc(NC(=O)CCCCCCCCC(=O)NO)cc1Cl
The growth of the first is higher: 100% for the first, 28.6% for the second.

First: Clc1ccc(-c2cn3cc(Cc4ccc(Cl)c(Cl)c4)sc3n2)cc1
Second: CCn1c(SCC(=O)Nc2cccc(C(=O)/C=C/c3ccccc3Cl)c2)nc2ccccc2c1=O
The growth of the first is lower: 80.3% for the first, 107% for the second.

First: O=C(CCCN1C(=O)/C(=C/c2ccccc2F)SC1=S)N1CCOCC1
Second: CCCCSC1=C(Cl)CN(c2ccccc2)C1=O
The growth of the first is lower: 93.5% for the first, 105% for the second.

Compared with `CS(=O)(=O)Nc1ccc(-c2nn(-c3ccc(S(C)(=O)=O)cc3)cc2/C=C/C(=O)c2ccc(NC(=O)CO[N+](=O)[O-])cc2)cc1`, `Cn1ccnc1C(=O)/C=C/c1ccc(NC(=O)c2c(F)c(F)c(F)c(F)c2F)cc1` is lower in growth: 107% for the first, 78.3% for the second.

First: COc1ccc(OC)c(NC2=C(Cl)C(=O)C(C)=C(C)C2=O)c1
Second: COc1cc2oc(-c3cccc(NC(=O)c4cc(N)ccc4Cl)c3)cc(=O)c2c(OC)c1OC
The growth of the first is lower: 74% for the first, 99.7% for the second.

Going from `Nc1cc(C(=O)N/N=C\c2ccc(OC(F)F)c(OC3CCCC3)c2)nn1CC(O)c1ccccc1` (configuration not stated) to `O=c1[nH]c2ccccc2cc1CSc1ccccc1Nc1nccc(-c2ccc(C(F)(F)F)cc2)n1`, the growth falls from 91.3% to 90%.

First: Nc1nc(=O)n([C@H]2C[C@H](O)[C@@H](CO)O2)cc1C=O
Second: Cc1nc(/N=C(N)/N=C(\N)c2cccc(Br)c2)sc1C
The growth of the first is higher: 94.1% for the first, 12.4% for the second.

Compared with `CCCCCCNC(=O)Oc1ccc(/C(=C(/C)c2ccc(Cl)cc2)c2ccc(OCCN3CCCCCC3)cc2)cc1`, `O=S(=O)(NCCCNc1nccc(-n2cnc3ccccc32)n1)c1ccc(C(F)(F)F)cc1` is higher in growth: 32.4% for the first, 101% for the second.

`Cc1cnc2nc(NN)[nH]n12` showed a growth of 100%.

For `CN1CCN(c2ccc(Nc3nc(NCCCNS(=O)(=O)c4ccccc4)c4sccc4n3)cc2)CC1`, the growth was -32.9% (active).
For `CC(C)C[C@H]1C(=O)O[C@H](C(C)C)C(=O)N(C)[C@@H](C(C)C)C(=O)O[C@H](C(C)C)C(=O)N(C)[C@@H](C(C)C)C(=O)O[C@H](C(C)C)C(=O)N1C`, the growth was -51.3% (active).
`CC(=O)Oc1ccccc1C(=O)Nc1ccc(C(=O)/C=C/c2ccncc2)cc1` was tested, and the growth was 7.33% (active).
With `Cc1ccc(-c2csc(N/N=C/c3nc4ccccc4n3C3CC3)n2)cc1` the growth was 7.25% (active).
`CN1C(=O)N(c2ccccc2)C2N=C(N/N=C/c3ccccc3)SC21` (configuration not stated) was tested, and the growth was -6.56% (active).
`CN(C)CCCNc1c2ccccc2nc2c1oc1ccc(Cl)cc12` was tested, and the growth was -1.29% (active).
In the case of `C=C(C)[C@@H]1CC[C@]2(C)[C@H](CC=C3[C@@H]4CC(C)(C)CC[C@]4(C(=O)NCC#CCN4CCN(C)CC4)CC[C@]32C)[C@@]1(C)CCC#N`, the growth is reported as -47.9% (active).
With `CC(C)(C)Nc1nc2c(OCCc3ccccc3)cccn2c1-c1ccc(O)cc1` the growth was -9.89% (active).
With `CCN(CC)c1ccc(NC2=C(Cl)C(=O)c3nc(C)ccc3C2=O)cc1` the growth was -34.6% (active).
For `Oc1ccccc1/C=N/Nc1nc(N/N=C/c2ccccc2O)nc(N2CCOCC2)n1`, the growth was 3.74% (active).
